# Shown are actives, neighbours in structure and some others; about 12% of the full set was active somewhere.
# Cycloheximide cs: affects cycloheximide protein synthesis inhibition readout, counter-screen | cell reporter, cycloheximide protein synthesis inhibition counterscreen | max response, % | 300,000 tested, 12% active | AID 2314; in the data active = max response mostly above about 13%, no sharp cut-off; inactive = mostly below about 14%; also: read at 38.3 µM for the half of the compounds with a filed dose; 0% is about no effect
# MARV entry inh: Marburg virus entry inhibition; Marburg virus pseudotyped entry inhibition, cell reporter; Potency, µM (titrated, usually from 37.8 µM), for inactives: top-dose activity change, negative = inhibition, usual class: inhibitors; 300,000 tested, 1.8% active; AID 540276; calls by dose curve; tested in HEK293 cells; also: potency is read from the fitted curve at half-maximal effect; % is scaled to controls: 0 for no effect and ±100 for the full control effect
# LASV entry inh: Lassa virus entry inhibition | AID 540256 | Lassa virus pseudotype entry inhibition, cell reporter | 300,000 tested, 1.2% active | Potency, µM (doses to about 37.9 µM), without a hit: at the highest dose activity change, negative = inhibition, most hits filed as inhibitors; calls by dose curve; tested in HEK293 cells; also: potency is read from the fitted curve at half-maximal effect; % is scaled to controls: 0 for no effect and ±100 for the full control effect; nearly all actives have a fitted effect of over 50% in size
# Shiga toxin inh: blocks Shiga toxin action in Vero cells; AID 2315; Vero cells, Shiga toxin protein synthesis inhibition reporter; inhibition, % at 38.7 µM; 290,000 tested, 9.2% active; in the data active = inhibition mostly above about 28%, no sharp cut-off; inactive = mostly below about 43%; also: 0% is about no effect
# An asterisk follows results filed as active; ? = inconclusive; · = no result shown; + = active, no number; ! = a repeat was not active; [ ] = dose if it differs, or a comment.
SMILES,Cycloheximide cs,MARV entry inh,LASV entry inh,Shiga toxin inh
CCc1ccc2oc(-c3cc(N=Cc4cccc(OC)c4O)ccc3O)nc2c1,29*,?,6.5µM*,104*
COc1ccc2nc(NC(=O)c3cc(C)oc3C)sc2c1,18*,0%,7%,36*
Cc1ccc2cc(CN(Cc3ccc(F)cc3)Cc3nnnn3C3CCCC3)c(=O)[nH]c2c1,12*,15µM*!,-21%,15
NC(=O)c1c(NC(=O)c2ccccc2C(=O)O)sc2c1CCCC2,1,1%,1%,-2
Cc1cccc(-n2c(=O)c3c4c(sc3n3cnnc23)CCCC4)c1,·,1%[46.1 µM],12%[46.1 µM],·
CC1CCCN(c2nc(NCc3ccco3)nc(N)c2[N+](=O)[O-])C1 (stereo not given),3,?,?,0
CCN(CC)c1ccc(-c2nc3cnccc3n2C)cc1,33*,?,-25%,135*
COc1ccccc1C(=O)COC(=O)/C(=C/c1ccccc1)NC(C)=O,·,9%,-12%,·
Nc1nonc1-n1nnc(C(=O)N/N=C/c2ccccc2Br)c1CN1CCCC1,-3,9%[46.1 µM],?,-8
CN(C)/C=C(/C(=O)c1ccccc1Cl)S(=O)(=O)c1ccccc1,·,0%,2%,·
CCN(CC)c1ccc2cc(-c3nc(-c4ccccc4)no3)c(=O)oc2c1,·,·,0%[46.1 µM],·
Cn1ccnc1C(=O)c1cc(SCC(=O)N2CCOCC2)nc2ccccc12,-1,26%[46.1 µM],14%,-22
Cc1ccn2c(c1)nc(=O)c1cc(S(=O)(=O)N3CCOCC3)ccc12,1,·,·,-3
O=C(Nc1cccc(-c2nn[nH]n2)c1)c1ccc(Br)s1,23*,-1%,-1%,-24
COC(=O)c1ccc(Oc2nc(Nc3ccccc3)nc(N(C)C)n2)cc1,1,-19%,-3%,-7
CC1=NN(C(=O)c2ccc(C)o2)C(O)(c2ccccc2)C1 (stereo not given),30*,3%,3%,+
CC(C(=O)Nc1cccc([N+](=O)[O-])c1)[n+]1ccccc1 (stereo not given),0,·,·,12
Cc1cccc(NC(=O)Nc2ccc(F)cc2)n1,17,?,?,63*
CC1CCCN(c2ncnc3c2cnn3-c2ccc(Cl)cc2)C1 (stereo not given),62*,·,·,60*
O=C(CN1CCOCC1)Nc1ccc2c(c1)OCCO2,16*,·,·,50*
Cc1cccc(C(=O)NNC(=O)c2ccccc2O)c1,39*,·,·,38*
Cc1cc(=O)n2c(C(=O)Nc3ccc(C)c(Cl)c3)c(C(=O)Nc3ccccc3)sc2n1,·,-8%[46.1 µM],?,·
COCCN1C(=NCCc2cccnc2)NC(c2ccccc2)C(C(=O)OC)=C1C (stereo not given),·,54%[14.2 µM],-21%[14.3 µM],·
CCCCOc1ccc(-c2[nH]ncc2C=O)cc1,37*,?,19%,117*
COC(=O)c1cncc(O)c1,8,-5%,-2%,-13
SMILES,Cycloheximide cs,MARV entry inh,LASV entry inh,Shiga toxin inh
CCc1nnc(NC(=O)CSc2nc3cc(OC)c(OC)cc3cc2C)s1,-5,?,-20%[46.1 µM],-10
O=C(N/C(=C/c1ccc([N+](=O)[O-])cc1)C(=O)N1CCOCC1)c1ccco1,5,?,0%,2
OCCOCCOc1ccc(-c2nn[nH]n2)cc1,-4,8%[46.1 µM],-5%[46.1 µM],-13
COc1ccc(-n2ccnc2SCC(=O)Nc2cccc(OC)c2)cc1,·,·,-26%[46.1 µM],·
CCC(C)NS(=O)(=O)c1ccc(NC(=O)CNCc2cccs2)cc1 (stereo not given),·,20%[46.1 µM],-19%[46.1 µM],·
COc1ccccc1NC(=O)c1c[nH]c2ccccc12,34*,·,·,52*
Nc1nccc(C#Cc2cncnc2Nc2ccc(OCc3cccc(F)c3)c(Cl)c2)n1,·,·,18µM*,·
COc1cccc(CNC(=O)c2[nH]c3cc(C)ccc3c2Sc2ccccc2)c1,·,-23%[46.1 µM],-8%[46.1 µM],·
CSc1nc(Cl)cc(Nc2ccccc2N)n1,19,?,12%,5
CC(=O)NC1=C(C#N)C(c2ccccc2)c2c(ccc3ccccc23)O1 (stereo not given),5,10µM*,?,-8
CNC(=O)/C(C#N)=C/c1ccc(-c2ccc(Cl)cc2)o1,28*,?,0%,76*
Cc1ccc2occ(C(=O)c3ccco3)c(=O)c2c1,18,4%,?,48*
O=C(N/N=C/c1ccc(Cl)cc1)c1ccc2c(c1)OCO2,51*,·,·,90*
CC(=O)c1cccc(NC(=O)NCCc2c[nH]c3ccccc23)c1,12*,-3%[46.1 µM],0%,26
CCc1nnc(NC(=O)c2nc(S(=O)(=O)Cc3cccc(C)c3)ncc2Cl)s1,58*,?,?,74*
O=C1C(C=Nc2ccc(F)cc2)=C(O)c2ccccc21,61*,9%[46.1 µM],?,134*
COc1cc(/C=C2\NC(=S)NC2=O)ccc1OCc1cccc(C(=O)O)c1,79*,?,?,102*
COc1ccccc1-c1noc(-c2ccc(NCc3ccco3)c([N+](=O)[O-])c2)n1,·,20%[46.1 µM],5%[46.1 µM],·

# Bioassay records from PubChem BioAssay.
